Measurements reported in publication PMC5540273 (PLoS ONE, 2017).

Legend:
Details in all cases: concentration: 1 μM, replicates: in singlicate; n = 1
EPHB3 = tested on: EPHB3
EPHB4 = tested on: EPHB4
EPHB6 = tested on: EPHB6
ERBB2 = tested on: ERBB2
ERBB3 = tested on: ERBB3
ERBB4 = tested on: ERBB4
ERK1 = tested on: T1, ERK1
T1 construct: gene MAPK3

ERK2 = tested on: T2, ERK2
T2 construct: gene MAPK1

ERK3 = tested on: T3, ERK3
T3 construct: gene MAPK6

ERK4 = tested on: T4, ERK4
T4 construct: gene MAPK4

ERK5 = tested on: T5, ERK5
T5 construct: gene MAPK7

ERK8 = tested on: T6, ERK8
T6 construct: gene MAPK15

ERN1 = tested on: ERN1
FAK = tested on: T7, FAK
T7 construct: gene PTK2

FER = tested on: FER
FES = tested on: FES
FGFR1 = tested on: FGFR1
FGFR2 = tested on: FGFR2
FGFR3 = tested on: FGFR3
FGFR4 = tested on: FGFR4
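Also: KINOMEscan kinase panel screen.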

| Structure (SMILES) | %Inh (EPHB3) [%] | %Inh (EPHB4) [%] | %Inh (EPHB6) [%] | %Inh (ERBB2) [%] | %Inh (ERBB3) [%] | %Inh (ERBB4) [%] | %Inh (ERK1) [%] | %Inh (ERK2) [%] | %Inh (ERK3) [%] | %Inh (ERK4) [%] | %Inh (ERK5) [%] | %Inh (ERK8) [%] | %Inh (ERN1) [%] | %Inh (FAK) [%] | %Inh (FER) [%] | %Inh (FES) [%] | %Inh (FGFR1) [%] | %Inh (FGFR2) [%] | %Inh (FGFR3) [%] | %Inh (FGFR4) [%] |
| --- | --- | --- | --- | --- | --- | --- | --- | --- | --- | --- | --- | --- | --- | --- | --- | --- | --- | --- | --- | --- |
| COc1cccc(-n2cnc3c(N)ncnc32)c1 [SKF-97416] | 0 | 0 | 28 | 31 | 46 | 1 | 0 | 0 | 5 | 0 | 0 | 8 | 43 | 4 | 0 | 4 | 7 | 0 | 0 | 0 |
| O=C(Nc1n[nH]c2nc(-c3ccccc3)c(Cl)cc12)C1CC1 [SB-734909] | 7 | 15 | 48 | 6 | 32 | 0 | 0 | 0 | 0 | 0 | 0 | 0 | 24 | 0 | 0 | 0 | 0 | 4 | 5 | 0 |
| CN1C(=O)C(Nc2cc(Cl)c(O)c(Cl)c2)=C(c2ccc(Cl)cc2)C1=O [SB-404321] | 0 | 0 | 0 | 24 | 0 | 0 | 0 | 9 | 0 | 0 | 0 | 0 | 0 | 0 | 0 | 0 | 0 | 0 | 9 | 0 |
| Nc1ncnc2c1ncn2-c1cccc(F)c1 [SKF-97560] | 0 | 0 | 25 | 1 | 20 | 0 | 9 | 0 | 13 | 2 | 3 | 0 | 27 | 1 | 14 | 0 | 0 | 12 | 1 | 90.7 |
| COc1cc(Nc2nccc(N3CCC(NC(=O)C(C)c4ccc(Cl)cc4)C3)n2)cc(OC)c1OC (stereo not drawn) [GSK1379757] | 23 | 11 | 94.7 | 61 | 0 | 26 | 0 | 0 | 5 | 12 | 0 | 0 | 0 | 0 | 2 | 18 | 0 | 45 | 2 | 0 |
| COc1cc2ncn(-c3cc(OCc4ccc(S(C)(=O)=O)cc4)c(C(N)=O)s3)c2cc1OC [GW869979] | 0 | 0 | 38 | 0 | 11 | 0 | 10 | 2 | 6 | 0 | 0 | 12 | 6 | 2 | 0 | 0 | 0 | 5 | 4 | 0 |
| CCC(=O)c1c(-c2ccccc2)c2cc(Cl)ccc2c(=O)n1Cc1cc(S(C)(=O)=O)n(CCC(C)(C)O)n1 | 9 | 0 | 21 | 0 | 7 | 20 | 12 | 32 | 14 | 14 | 15 | 0 | 18 | 10 | 10 | 5 | 0 | 22 | 29 | 8 |
| CCC(=O)c1c(-c2ccccc2)c2cc(Cl)ccc2c(=O)n1Cc1cc(S(C)(=O)=O)n(CC(F)F)n1 | 1 | 0 | 0 | 0 | 0 | 0 | 7 | 11 | 0 | 0 | 0 | 6 | 0 | 0 | 0 | 0 | 0 | 4 | 0 | 0 |
| COc1cccc(C2=C(Nc3cccc(C(=O)O)c3)C(=O)NC2=O)c1 [SB-390770] | 8 | 7 | 21 | 6 | 16 | 0 | 0 | 0 | 2 | 0 | 0 | 36 | 0 | 3 | 40 | 0 | 50 | 71 | 48 | 14 |
| COc1cc(OC)cc(-c2cc3cnc(N)nc3nc2NC(=O)NC(C)(C)C)c1 | 0 | 0 | 24 | 4 | 0 | 4 | 0 | 0 | 0 | 4 | 2 | 29 | 0 | 0 | 0 | 0 | 97.8 | 96.7 | 96.3 | 54 |
| O=C(Nc1n[nH]c2nc(-c3ccccc3)c(Br)cc12)C1CC1 [SB-708998] | 5 | 13 | 23 | 11 | 3 | 0 | 5 | 0 | 2 | 0 | 100 | 15 | 0 | 0 | 7 | 0 | 14 | 0 | 13 | 5 |
| O=c1cc(N2CCOCC2)nc2n(Cc3ccc(F)c(Cl)c3)ccn12 [GSK2297099] | 8 | 15 | 5 | 0 | 0 | 24 | 0 | 0 | 0 | 25 | 2 | 0 | 0 | 0 | 0 | 0 | 0 | 0 | 0 | 0 |
| COC(=O)c1c(-c2ccccc2)c2cc(Br)ccc2c(=O)n1Cc1ccc(S(C)(=O)=O)cc1 | 30 | 18 | 34 | 55 | 6 | 13 | 1 | 38 | 4 | 3 | 8 | 0 | 23 | 6 | 0 | 20 | 0 | 10 | 2 | 0 |
| Cc1nnc(-c2ccc3ncn(-c4ccc(S(C)=O)cc4)c3c2)o1 (stereo not drawn) | 35 | 6 | 3 | 29 | 0 | 11 | 0 | 26 | 0 | 15 | 3 | 6 | 18 | 1 | 5 | 20 | 1 | 14 | 9 | 12 |
| COc1cc2nccc(Nc3ccc(OCc4ccc(NC(C)=O)cc4)cc3)c2cc1OC.Cl [GW440135] | 32 | 19 | 19 | 31 | 40 | 9 | 0 | 0 | 5 | 0 | 0 | 25 | 0 | 0 | 4 | 8 | 4 | 47 | 26 | 0 |
